Assay results published in PubChem BioAssay (Tox21).
Results filed as inconclusive are left out. Calls of active or inactive are those of the source. The call rests on the fitted dose curve; in most records, active means well fitted curve in the direction sought with a large enough effect in the repeat runs; inconclusive means weak or mixed curves; inactive means no such curve, though single readings can be large; an effect the other way counts as inactive or inconclusive.

What was measured:
[1] = qHTS RealTime-Glo MT Cell Viability Assay in HEK293 cells - 0 hour (AID 1224880); further: top concentration of the series differs between compounds; nearly all actives have a fitted effect of over 45% in size
Method in brief: (§1)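 Viable HEK293 cells reduce a cell-permeant prosubstrate; the product diffuses out and is consumed by NanoLuc in the medium to give light. Compounds went in after a 5 h incubation and plates were read over the treatment course.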

[2] = A CellTox Green Cytotoxicity Assay to monitor cytotoxicity in HEK293 cells - 32 hour (AID 1224881); further: nearly all actives have a fitted effect of over 40% in size
Method in brief: (§2)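 Fluorescence intensity, read at 0, 8, 16, 24, 32 and 40 h of compound treatment, reflected dye binding to DNA of dead HEK293 cells; compounds (23 nL, DMSO) were added 5 h after plating cells with reagent.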

[3] = A CellTox Green Cytotoxicity Assay to monitor cytotoxicity in HepG2 cells - 32 hour (AID 1224883); further: nearly all actives have a fitted effect of over 50% in size; further: potency means the concentration at half of the fitted maximal effect
Method in brief: (§3)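 Using 1536-well format, dye-containing HepG2 suspension was seeded, allowed 5 h at 37 C/5% CO2, dosed by pintool with compounds, positive and negative controls, and imaged for fluorescence across 40 h.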

[4] = A CellTox Green Cytotoxicity Assay to monitor cytotoxicity in HEK293 cells - 8 hour (AID 1224884); further: nearly all actives have a fitted effect of over 35% in size
Method in brief: as §2

[5] = qHTS RealTime-Glo MT Cell Viability Assay in HepG2 cells - 16 hour (AID 1224885); further: nearly all actives have a fitted effect of over 50% in size
Method in brief: (§4)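 Tox21 10K library screened in qHTS format on HepG2 cells carrying RealTime-Glo reagents. Compounds were added after a 5 h preincubation, and the luminescent signal from continuous culture was measured repeatedly during 40 h treatment.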

[6] = qHTS RealTime-Glo MT Cell Viability Assay in HEK293 cells - 24 hour (AID 1224886); further: top concentration of the series differs between compounds; nearly all actives have a fitted effect of over 50% in size
Method in brief: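 Luminescence generated by NanoLuc from substrate produced by living HEK293 cells served as the viability signal. Each value reflects the reading at its stated time point during continuous 40 h compound exposure at 37 C.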

[7] = A CellTox Green Cytotoxicity Assay to monitor cytotoxicity in HEK293 cells - 16 hour (AID 1224888); further: nearly all actives have a fitted effect of over 35% in size
Method in brief: as §2

[8] = qHTS RealTime-Glo MT Cell Viability Assay in HEK293 cells - 8 hour (AID 1224887); further: top concentration of the series differs between compounds; nearly all actives have a fitted effect of over 50% in size
Method in brief: as §1

[9] = qHTS RealTime-Glo MT Cell Viability Assay in HepG2 cells - 0 hour (AID 1224889); further: nearly all actives have a fitted effect of over 50% in size
Method in brief: as §4

[10] = A CellTox Green Cytotoxicity Assay to monitor cytotoxicity in HepG2 cells - 0 hour (AID 1224882); further: nearly all actives have a fitted effect of over 35% in size
Method in brief: as §3

Measured: Potency

CCCCCCCCCCCCCCC
not listed: [8] | [9] | [10]
inactive: all other assays above

CN(C)C(=O)Nc1ccccc1
not listed: [10]
inactive: all other assays above

COc1nc(C)nc(N)n1
not listed: [10]
inactive: all other assays above

Cc1c(C)n(CCN(C)C)c2ccc(C(=O)OCCN(C)C)cc12
not listed: [6] | [9] | [10]
inactive: all other assays above

CCCCCCCCN(C)CCCCCCCC
active: [3] 22.1 µM
not listed: [8] | [10]
inactive: all other assays above

CC(=O)OC(C)(C)C
not listed: [10]
inactive: all other assays above

O=[N+]([O-])c1ccc(CCO)cc1
not listed: [2]
inactive: all other assays above

CCCCCCCCCCC1CO1 (centres undefined)
not listed: [10]
inactive: all other assays above

CC(C)c1cccc(O)c1
not listed: [3] | [9] | [10]
inactive: all other assays above

N#CCN(CC#N)CCN(CC#N)CC#N
not listed: [2]
inactive: all other assays above

COCc1ccc(COC)cc1
not listed: [10]
inactive: all other assays above

Cc1ncc(CSSCc2cnc(C)c(O)c2CO)c(CO)c1O
not listed: [3] | [10]
inactive: all other assays above

NS(=O)(=O)c1cc(C2(O)NC(=O)c3ccccc32)ccc1Cl (centres undefined)
not listed: [10]
inactive: all other assays above

O=C1CC2(CCCC2)CC(=O)N1
not listed: [10]
inactive: all other assays above

CCC(C)(C)C1CCC(OC)CC1 (centres undefined)
not listed: [6] | [10]
inactive: all other assays above

CCC(C)OC(=O)N1CCCCC1CCO (centres undefined)
not listed: [3] | [8] | [10]
inactive: all other assays above

CC(C)CCCCCCN
not listed: [2] | [9]
inactive: all other assays above

COc1ccc(NC(C)=O)cc1
not listed: [10]
inactive: all other assays above

Cc1nccn1CC1CCc2c(c3ccccc3n2C)C1=O (centres undefined)
not listed: [2]
inactive: all other assays above

CC(=O)c1ccc(C)cc1
not listed: [2]
inactive: all other assays above

CC(=O)NC(Cc1ccccc1)C(=O)O (centres undefined)
not listed: [10]
inactive: all other assays above

c1ccc2cnncc2c1
not listed: [10]
inactive: all other assays above

Cc1nc(-c2ccc(OCC(C)C)c(C#N)c2)sc1C(=O)O
not listed: [2]
inactive: all other assays above

CC1=CCC2C(C1)C2(C)C (centres undefined)
not listed: [10]
inactive: all other assays above

NC(=O)c1ncn([C@@H]2O[C@H](CO)[C@@H](O)[C@H]2O)c1N
not listed: [10]
inactive: all other assays above

O=C(O)c1cccc(C(=O)O)n1
not listed: [2]
inactive: all other assays above

CO[Si](CCCNCCC[Si](OC)(OC)OC)(OC)OC
not listed: [2]
inactive: all other assays above

CN1[C@@H]2CC[C@H]1CC(NC(=O)n1c(=O)[nH]c3ccccc31)C2 (some centres undefined)
not listed: [3] | [10]
inactive: all other assays above

C1C2OC2C2C1C1CC2C2OC12 (centres undefined)
not listed: [2]
inactive: all other assays above

CCc1cc(S(=O)(=O)O)c2cc(C(C)C)cccc1-2
not listed: [8] | [10]
inactive: all other assays above

CC(C)N1C(=O)c2ccccc2C1=O
not listed: [2] | [8] | [9]
inactive: all other assays above

CCO[Si](C)(OCC)OCC
not listed: [2]
inactive: all other assays above

C=C[Si](OC)(OC)OC
not listed: [1]
inactive: all other assays above

c1ccc(SCCSc2ccccc2)cc1
not listed: [2] | [10]
inactive: all other assays above

CCCCCCC(=O)OCC
not listed: [2] | [8]
inactive: all other assays above

CCCc1ccccc1O
not listed: [1] | [9]
inactive: all other assays above

CCCCCCOC(=O)CC(CC(=O)OCCCCCC)(OC(=O)CCC)C(=O)OCCCCCC
not listed: [2] | [8]
inactive: all other assays above

O=[N+]([O-])c1ccc(Oc2ccc([N+](=O)[O-])cc2)cc1
not listed: [2] | [6] | [8]
inactive: all other assays above

COc1ccc(COC=O)cc1
not listed: [1] | [9]
inactive: all other assays above

NCCNC(=O)c1ccc(Cl)cn1
not listed: [2] | [3] | [8]
inactive: all other assays above

CC(C)CCOC(=O)CC(C)C
not listed: [2] | [4] | [7]
inactive: all other assays above

Cc1cc(C)c(NC(=O)CN(CC(=O)O)CC(=O)O)c(C)c1Br
not listed: [2]
inactive: all other assays above

O=C(CCOCCOCCOCCOCCC(=O)Nc1c(I)cc(I)c(C(=O)O)c1I)Nc1c(I)cc(I)c(C(=O)O)c1I
not listed: [2] | [3]
inactive: all other assays above

C=C(C)C(=O)NCCCN(C)C
not listed: [2] | [4] | [7]
inactive: all other assays above

CC(C)[N+](C)(C)CC(O)COc1cccc2ccccc12 (centres undefined)
not listed: [1] | [9]
inactive: all other assays above

CC(C)(O)C(=O)c1ccc(OCCO)cc1
not listed: [1] | [9]
inactive: all other assays above

COc1cc(C(=O)N2CCOCC2)cc(OC)c1OC
not listed: [2] | [10]
inactive: all other assays above

CC(C)COC(=O)C(C)C
not listed: [2]
inactive: all other assays above

CCCCc1ccc(N)cc1
not listed: [2] | [6] | [8]
inactive: all other assays above

CC(C)c1cccc(C(C)C)c1N
not listed: [2] | [3]
inactive: all other assays above
